Measured values as given in PubChem BioAssay AID463173 (ICCB-Longwood Screening Facility, Harvard Medical School, 2010).
Screen size: about 52,000 compounds; about 4,300 (8.3%) were called active. No stated cut-off is given here; in the data, active means survival mostly below about 52% (no sharp cut-off); inactive means mostly above about 56%. Only a selection was taken, and actives are over-represented in it overall.

The compounds below were run on DeltatarO mutant (assay: growth inhibition of S. aureus wild type versus tarO mutant, primary screen, teichoic acid synthesis inhibitors, RN4220, OD600 (AID 463173)). Conditions: OD600, 18 h, active compounds read low, screened at 18.75 µg/mL (by protocol).

Row | SMILES | survival
1 | Cc1ccc(CNC(=O)CCCN2C(=O)CCn3nc(-c4cn(C)c5ccccc45)cc32)cc1 | 87% (inactive)
2 | CCCCn1c(=O)nc2n(-c3ccc(F)cc3)c3ccccc3cc-2c1=O | 41% (active)
3 | CCOc1ccc(-c2cn(-c3ccc(OC)cc3)c(SCC(=O)Nc3ccccc3Cl)n2)cc1 | 99% (inactive)
4 | Fc1ccc(-c2ccc(CNCCSc3nnnn3-c3ccccc3)o2)cc1Cl | 39% (active)
5 | COc1ccc(C(=O)CSc2nc(C)cc(C)c2C(=O)Nc2ccccc2C)cc1 | 51% (inactive)
6 | Cc1ccccc1Cn1nnc2c(=O)[nH]c(C3CCN(C(=O)c4ccc(F)cc4)CC3)nc21 | 52% (active)
7 | COc1ccccc1-c1nc2c(c(SCc3cc(C)ccc3C)n1)Cc1c(CO)cnc(C)c1O2 | 41% (active)
8 | Cc1ccccc1-n1nc(CO)c(C(=O)NCCc2ccccc2)n1 | 86% (inactive)
9 | Cc1nnc(SCc2ccccc2)n1N | 61% (active)
10 | COc1cccc(-c2ccc(-c3noc(-c4ccccc4Br)n3)c(OC)n2)c1 | 37% (inactive)
11 | COc1cc(OC)c(NC(=O)c2ccc3c(Cl)c4c(nc3c2)CCCC4)cc1Cl | 85% (inactive)
12 | Cc1cccc(-c2nc3c4ccccc4nc(NCc4ccc(F)cc4)n3n2)c1 | 84% (inactive)
13 | COc1ccc(OCCSc2nc3ccccc3n2CC(=O)N2CCOCC2)cc1 | 51% (inactive)
14 | CN(C)c1ccc(CNC(=O)c2cc3cc(S(=O)(=O)N4CCCCC4)ccc3n2C)cc1 | 8% (active)
15 | COc1ccc2nc(NC(=O)c3nc(S(=O)(=O)Cc4ccccc4)ncc3Cl)sc2c1 | 77% (inactive)
16 | O=C(CN1C(=O)CCSc2ccc(S(=O)(=O)N3CCCC3)cc21)Nc1cccc(F)c1 | 72% (inactive)
17 | CCCCCCOc1ccc(/C=C/C(=O)Nc2sc3c(c2C(=O)OC)CCC3)cc1OC | 69% (inactive)
18 | COc1ccccc1CNC(=O)C1CCN(S(=O)(=O)c2c(C)noc2/C=C/c2cccs2)CC1 | 59% (inactive)
19 | COc1ccc(C(=O)Nc2ccc3nc(SCc4ccc(C)cc4)sc3c2)cc1 | 88% (inactive)
20 | O=C(Nc1ccc(F)cc1)C1CCN(c2nc3ccccc3nc2C(F)(F)F)CC1 | 118% (inactive)

Row | SMILES | survival
21 | O=C(NCCCc1nc2ccccc2n1Cc1cccc(Cl)c1)c1ccco1 | 46% (active)
22 | Cc1ccc(C)c(S(=O)(=O)c2cn(C)c3cc(N4CCCCC4C)c(F)cc3c2=O)c1 (stereo not drawn) | 86% (inactive)
23 | CCOC(=O)c1cnc2cc(Cl)c(OC)cc2c1Nc1ccc(Br)cc1C | 102% (inactive)
24 | Nc1nc(N)nc(COc2ccccc2)n1 | 102% (inactive)
25 | COC(=O)c1sc(-c2ccccc2)cc1NC(=O)Nc1ccc(Cl)cc1 | 11% (active)
26 | CCc1ccc(NC(=O)Cn2nnc(C(=O)Nc3ccc(F)cc3)c2N)cc1 | 99% (inactive)
27 | Brc1cccc(-c2nnn3c2nc(NC2CCCCC2)c2ccccc23)c1 | 64% (inactive)
28 | CN1/C(=C\C(=O)Nc2cccnc2)c2ccccc2CC1(C)C | 65% (inactive)
29 | Cc1ccc(CNC(=O)Cc2csc3ccccc23)cc1 | 93% (inactive)
30 | CCc1ccc(S(=O)(=O)c2cn(Cc3ccccc3F)c3cc(OC)c(OC)cc3c2=O)cc1 | 70% (inactive)
31 | COc1ccc(C(=O)N2c3ccccc3C(C)(c3ccc(Cl)cc3)CC2(C)C)cc1 (stereo not drawn) | 11% (active)
32 | CCCSc1nnc2[nH]c(=O)cc(C)n12 | 124% (inactive)
33 | CCOc1ccccc1Nc1sc(C(=O)c2ccc(Cl)cc2)c(N)c1C#N | 94% (inactive)
34 | CCN1C(=O)/C(=C2\C=Cc3ccccc3N2CC)SC1=S | 77% (inactive)
35 | O=C(NCc1ccccc1Cl)c1ccc2nc(Cc3ccccc3)oc2c1 | 60% (inactive)
36 | CCOC(=O)c1c(NC(=O)CSc2cn(CCNC(=O)c3ccc(OCC)cc3)c3ccccc23)sc2c1CCC2 | 91% (inactive)
37 | COc1ccc(CN2C(=O)N(c3ccc(F)cc3)C(=O)C2CC(=O)Nc2cc(OC)cc(OC)c2)cc1 (stereo not drawn) | 81% (inactive)
38 | COc1ccc(OCc2nnc(SCC(=O)N(C3CCCCC3)C3CCCCC3)o2)cc1 | 72% (inactive)
39 | O=C(Nc1ccc(Cl)cc1-c1nc2ccccc2s1)c1ccco1 | 74% (inactive)
40 | CN1C(C(=O)Nc2ccc(F)cc2F)=CC(c2ccc3c(c2)OCO3)=NS1(=O)=O | 68% (inactive)

Row | SMILES | survival
41 | COc1ccc(Cl)cc1NC(=O)CN1c2ccccc2S(=O)(=O)c2ccccc21 | 75% (inactive)
42 | O=C(c1ccc2c(c1)N(Cc1cccc(F)c1)C(=O)c1ccccc1S2)N1CCCC1 | 88% (inactive)
43 | CC(=O)c1cccc(NC(=O)c2sc(-n3nc(C)c(CCC(C)C)c3C)nc2C)c1 | 53% (inactive)
44 | CCOc1ccc(-c2cc(CCCC(=O)NCCc3ccc(OC)c(OC)c3)no2)cc1 | 91% (inactive)
45 | Cc1ccc2c(=O)cc(C(=O)Nc3ccc(S(=O)(=O)N(C)c4ccccc4)cc3)oc2c1C | 50% (active)
46 | O=S(=O)(c1cccc(Cl)c1)c1nnn2c1nc(NC1CCCCCC1)c1sccc12 | 106% (inactive)
47 | COc1ccc(NC(=O)C(C)n2nc(-c3cc(C)ccc3C)c3c(c2=O)CCCC3)cc1 (stereo not drawn) | 38% (active)
48 | CCOc1cccc2sc(N(Cc3cccnc3)C(=O)c3ccco3)nc12 | 77% (inactive)
49 | CCOc1ccc(Nc2nc3ccccc3c3nnc(CC)n23)cc1 | 62% (inactive)
50 | CC1CN(C(=O)N2CCC(C(=O)NCCC3=CCCCC3)CC2)c2cc(Cl)ccc2O1 (stereo not drawn) | 65% (inactive)
51 | Cn1ccc2cc(S(=O)(=O)N3CCCN(C(=O)Nc4ccccc4Br)CC3)ccc21 | 67% (inactive)
52 | CC1CN(C(=O)N2CCC(C(=O)NCc3ccccc3F)CC2)c2cc(Cl)ccc2O1 (stereo not drawn) | 60% (inactive)
53 | COc1ccc(C2CC(=O)c3cc(-c4nc(-c5ccc(C)cc5)cs4)c(=O)[nH]c3C2)cc1 (stereo not drawn) | 76% (inactive)
54 | COc1ccc(CCNC(=O)CN(c2ccccc2OC)S(=O)(=O)c2ccc(C)cc2)cc1 | 71% (inactive)
55 | O=C(CSc1nc2c(oc3ccccc32)c(=O)n1-c1ccccc1)Nc1ccccc1F | 66% (inactive)
56 | O=C(CCn1c(=O)c2cccn2c2ccc(F)cc21)NCc1ccccc1F | 45% (active)
57 | COC(=O)c1ccc2c(=O)n(CCCCCC(=O)NCc3ccc(Cl)cc3)c(=O)[nH]c2c1 | 74% (inactive)
58 | Cc1ccc(C2=Nc3ccccc3N=C(c3ccc(F)cc3)C2)c(O)c1 | 60% (inactive)
